SMN2 splice up – qHTS Assay for Enhancers of SMN2 Splice Variant Expression | AID 1458, 2008 | HEK293 SMN2-luciferase splicing reporter, luminescence, 30-36 h | actives 2.8% (n = 210,000) | Potency, µM (highest dose often 46.1 µM), hits mostly activators; also: nearly all actives have a fitted effect of over 55% in size
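HEK293 cells carry an SMN2 […]–luciferase reporter in which exon 7 inclusion puts luciferase in frame. Cells were plated 10-12 h before compound addition, then incubated 30-36 h at 37C. ONE-Glo luminescence was read; sodium butyrate at 4.5 mM final served as control.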
Rab9 prom act – qHTS Assay for Rab9 Promoter Activators. AID 485297, 2010. Huh7 Rab9 promoter-luciferase reporter, luminescence, 24 h. actives 2.8% (n = 320,000). Potency, µM (highest dose often 9.22 µM), hits mostly activators; also: nearly all actives have a fitted effect of over 60% in size
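Cell-based reporter: Huh7 stable for Rab9 promoter-driven luciferase, plated in reduced-serum medium with 10% FBS at 1500 cells/well, compound-treated 24 h at 37 °C, luminescence read after 10 min reagent.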
ELG1 genotox – qHTS screen for small molecules that induce genotoxicity in human embryonic kidney (HEK293T) cells expressing luciferase-tagged ELG1; HEK293T ELG1-luciferase reporter, luminescence, 16 h; Potency, µM (series often up to 46 µM), most hits filed as activators; actives 1.3% (n = 330,000); also: nearly all actives have a fitted effect of over 60% in size
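HEK293T cells expressing luciferase-tagged ELG1 were treated with compound or DMSO for 16 hr at 37°C. Luciferase activity was then read after 30 min with ONE-Glo at room temperature; rising signal flags genetic stress.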
NPC1 prom act – qHTS Assay for NPC1 Promoter Activators. Huh7 NPC1 promoter luciferase reporter, 24 h. Potency, µM (doses to about 9.22 µM), usual class: activators. actives 2.4% (n = 320,000); also: nearly all actives have a fitted effect of over 60% in size
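Huh7 reporter cells (NPC1 promoter driving luciferase) are dosed with compound for 24 h at 37 °C, 5% CO2; luciferase detection reagent is then added and luminescence measured after 10 min at ambient temperature.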
FLuc counter – qHTS profiling assay for firefly luciferase inhibitor/activator using purifed enzyme and Km concentrations of substrates (counterscreen for miR-21 project). actives 6.9% (n = 360,000). purified FLuc, Km substrates, luminescence inhibition. Potency, µM (doses to about 57.5 µM), most hits filed as inhibitors. Luciferin 4-monooxygenase (Photinus pyralis), P08659; also: nearly all actives have a fitted effect of over 55% in size
Target sequence (P08659 whole entry, looked up): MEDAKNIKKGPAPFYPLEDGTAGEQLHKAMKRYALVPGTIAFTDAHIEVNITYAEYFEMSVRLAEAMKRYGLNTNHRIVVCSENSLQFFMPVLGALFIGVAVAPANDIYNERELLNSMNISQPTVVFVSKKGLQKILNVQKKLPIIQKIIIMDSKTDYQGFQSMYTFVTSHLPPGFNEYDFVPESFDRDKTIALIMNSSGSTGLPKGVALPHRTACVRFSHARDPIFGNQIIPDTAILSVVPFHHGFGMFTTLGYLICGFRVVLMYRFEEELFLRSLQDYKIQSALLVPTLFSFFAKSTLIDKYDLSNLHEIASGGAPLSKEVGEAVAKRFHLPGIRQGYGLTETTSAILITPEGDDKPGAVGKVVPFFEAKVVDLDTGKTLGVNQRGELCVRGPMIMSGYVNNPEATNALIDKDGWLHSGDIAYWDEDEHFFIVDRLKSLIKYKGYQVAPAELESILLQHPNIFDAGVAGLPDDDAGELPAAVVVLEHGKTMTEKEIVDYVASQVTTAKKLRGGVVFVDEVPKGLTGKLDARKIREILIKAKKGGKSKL
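Purified P. pyralis luciferase (10nM final) with 10uM D-luciferin and 10uM ATP (Km levels) in 50mM Tris acetate pH 7.5, 10mM Mg acetate, 0.01% Tween-20, 0.05% BSA; qHTS 6-point titration, ~60 µM downward; luminescence read.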
p53 reactivation – qHTS assay for re-activators of p53 using a Luc reporter. H1299 p53-A138V BP100-luciferase reporter, luminescence, 24 h. Potency, µM (doses to about 92.2 µM), most hits filed as activators. actives 0.063% (n = 320,000). AID 504706, 2011; also: nearly all actives have a fitted effect of over 45% in size
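H1299 (p53-null), stable ts p53-A138V + BP100-Luc; 1000 cells/well, Opti-MEM/10% FBS; cpd 4 pt, 1:5; 24 h, 37 deg C, 5% CO2; detection reagent 10 min RT; luminescence.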
Hits are given with their value; 0 = inactive; ? = inconclusive; - = no result given; [ ] = remark or other dose. Most compounds without a hit are left out; they make up all but 7.3% or so of the library. Calls follow the shape of the dose curve; as a rule, active = well fitted curve in the direction sought with a large enough effect; inconclusive = small, poorly fitted or top-dose-only effect, or another doubt; inactive = no such curve, though single readings can be large; an effect the other way counts as inactive or inconclusive.

SMILES | SMN2 splice up | Rab9 prom act | ELG1 genotox | NPC1 prom act | FLuc counter | p53 reactivation
COC(=O)Cc1ccc(NC(=S)N2CCC(Cc3ccccc3)CC2)cc1 | - | 0 | 0 | 0 | 4.8µM | -
O=C(N/N=C/C(Br)=C\c1ccccc1)c1ccc2nc[nH]c2c1 | ? | 0 | 0 | 0 | 12µM | 0
O=C(NCC1CCCO1)c1cccc(Oc2ccc([N+](=O)[O-])cc2)c1 (centres undefined) | - | 0 | 0 | 0 | 0 | 0
CCCCOC(=O)c1ccc(NC(=O)/C(C#N)=C/c2ccc(C)o2)cc1 | 0 | - | - | - | 0 | -
CC(=O)Nc1ccc(N/C=C/C(=O)c2ccc(C)cc2)cc1 | - | 0 | 0 | ? | 0 | 0
CCc1ccccc1NC(=O)Nc1nnc(N(CC)c2ccccc2)s1 | - | - | - | - | 0 | -
Cn1cc(C(=O)c2ccc(Cl)cc2)cc1-c1nc2ccccc2n1C | 0 | 0 | 0 | 0 | 0 | 0
Cc1cccc(/C(N)=N/OC(=O)Cc2cccc3ccccc23)c1 | 0 | 0 | 0 | 0 | 0 | 0
COC(=O)C(Sc1nc(C)cc(C)c1C#N)c1ccccc1 (centres undefined) | ? | 0 | 0 | 0 | 0 | 0
Nc1cccc(-c2cn3cccnc3n2)c1 | 0 | 0 | 0 | 0 | 0 | 0
CCc1ccc(C(=O)NC(CCSC)C(=O)OC)cc1 (centres undefined) | 0 | 0 | 0 | 0 | 19µM | 0
N[C@H]1[C@@H](C(=O)O)[C@H]2C=C[C@H]1C2 | 0[9.22 µM] | - | - | - | - | -
Cc1ccc(-c2cn3cccnc3n2)cc1 | - | ? | 0 | 2.82µM | 15.1µM | 0
O=C(Nc1ccc(Br)c(C(F)(F)F)c1)c1ccc(C(F)(F)F)cc1 | - | 0 | 0 | 0 | ? | ?
C/C(=N\NC(=O)c1cc(Cl)ccc1O)c1ccc(Br)s1 | 4µM | 3.5µM | 0 | 4µM | 6.7µM | ?
COc1ccc(-c2csc3ncnc(Nc4ccccc4)c23)cc1 | - | - | - | - | 0 | -
O=[N+]([O-])c1cccc(NN=Nc2ccccc2)c1 | - | ? | ? | ? | 11µM | ?
Cc1cc(Cl)n2ncc(-c3ccccc3)c2n1 | - | ? | ? | 0 | 12µM | 0
CCN(C(=O)Cn1c(Cl)nc2c1c(=O)n(C)c(=O)n2C)C1CCCCC1 | - | - | 0 | - | - | 0
Cc1cc(C)nc(N/N=C/c2ccc3c(c2)OCCO3)n1 | 0 | ? | 0 | 0 | 19µM | 0
Cc1nc(-c2ccc3c(c2)OCCO3)cs1 | ? | 3.2µM | ? | 2.8µM | 21µM | 0
O=[N+]([O-])c1ccc(Cl)cc1Cl | 0 | - | - | - | - | -
c1cncc(-c2nnc(-c3cccs3)o2)c1 | 0 | ? | 0 | 0 | 0 | 0
COc1ccc(Cc2nc3ccc(C(=O)NCCc4ccccc4)cc3o2)cc1 | - | - | - | - | 0 | -
CC(=O)c1c(C)[nH]c(C(=O)NCCC2=CCCCC2)c1C | ? | ? | 9.2µM | 3.55µM | 12µM | ?
SMILES | SMN2 splice up | Rab9 prom act | ELG1 genotox | NPC1 prom act | FLuc counter | p53 reactivation
CCCc1cc(C(=O)Nc2nccs2)cs1 | 4µM | 1.3µM | 1.3µM | 1.8µM | 1.9µM | 0
Cc1ccsc1CN1CCc2nc(Nc3ccccc3)ncc2C1 | - | - | - | - | 12µM | -
Cc1cc(C)c2c(CC(=O)N(Cc3ccccc3)C3CCS(=O)(=O)C3)coc2c1 (centres undefined) | 0 | - | - | - | 0 | -
Cc1cccc(NC(=O)COn2nnc3ccc(S(C)(=O)=O)cc32)c1 | 0 | 0 | 0 | 0 | 0 | 0
O=C(Nc1ccc(SC(F)F)cc1)C12CCC(CC1)C2 | 0 | 0 | 0 | 0 | 11µM | ?
O=[N+]([O-])c1ccc(N=NNc2ccccc2)cc1 | 16µM | ? | 0 | 0 | ? | 0
O=C(O)c1ccccc1SCc1cn2cc(Cl)ccc2n1 | ? | 3.2µM | ? | ? | 11µM | 0
CCOc1ccc(-c2nc(-c3ccccc3)no2)cc1OCC | 0 | ? | ? | ? | 13.5µM | ?
COc1ccc(OCc2cc(C(=O)NC3CCOCC3)no2)c2ccccc12 | - | 0 | 0 | 0 | 0 | 0
O=C1/C(=C\c2cccs2)Sc2ccc3ccccc3c21 | 0[1.84 µM] | 0 | 3.66µM | 0 | 0.601µM | -
COCCN1C(=O)N[C@@H](CCc2ccccc2)C(C(=O)OC)=C1C | 0 | - | - | - | - | -
O=C(COc1cccc2ccccc12)Nc1nc2ccccc2[nH]1 | 0 | 0 | 0 | 0 | ? | 0
CCOc1ccc(OCC)c(NC(=O)CCC(=O)N2CCOc3ccccc32)c1 | - | - | - | - | 0 | -
COc1cccc(-c2nc(NC(C)(C)C)c3ccccc3n2)c1O | - | 0 | 0 | 0 | 0 | 0
COCc1cc(C)nc2sc(C(=O)Nc3cc(C)ccc3F)c(N)c12 | 0 | - | - | - | ? | -
C/C(=N\Nc1ccc(Cl)c(C(=O)O)c1)c1cccs1 | - | ? | 0 | ? | ? | 0
Cc1ccccc1-c1nnc(CS(=O)(=O)c2ccccc2)o1 | - | 1.12µM | ? | 1.12µM | 4.78µM | ?
O=C(Nc1ccccc1)c1cc2n(n1)C(C(F)(F)F)CC(C1CC1)N2 (centres undefined) | - | 1.78µM | ? | 2.82µM | 0 | 0
CC(C)c1ccc(NC(=O)C2CCCN(S(=O)(=O)c3ccc4[nH]c(=O)ccc4c3)C2)cc1 (centres undefined) | - | - | - | - | 0 | -
CC(C)(C)c1csc(NC(=O)C2=COCCO2)n1 | - | 2.5µM | ? | 3.2µM | 9.5µM | ?
O=C(NCc1ccncc1)C(=O)Nc1nccs1 | - | 0 | 0 | 0 | 0 | 0
Cc1ccc(-c2nnc3ccc(SCC(=O)N4CCc5ccccc54)nn23)cc1 | 0 | 0 | 0 | 0 | 0 | 0
Brc1ccc(-c2noc(C3CCCCC3)n2)cc1 | - | 2.82µM | ? | ? | 6.75µM | 0
CCCc1cc(C(=O)Nc2ccc(C#N)cc2)no1 | - | 0 | 0 | 0 | 0 | 0
CCN(c1ccc(OCC(=O)OCC(=O)c2c(N)n(C)c(=O)n(C)c2=O)cc1)S(=O)(=O)c1ccccc1 | 0 | 0 | 0 | 0 | 12µM | 0
Cc1nc2c(-c3ccc(F)cc3)cnn2c(N)c1-c1ccc(F)cc1 | - | 0.562µM | 1.16µM | 0.447µM | 0.849µM | ?
COc1cc(OC)c(C(=O)Nc2ccc3ccccc3c2)cc1OC | - | 2.51µM | ? | ? | 4.78µM | 0
CCNC(=S)Nc1ccc(OCC)cc1 | 0 | 0 | 0 | 0 | 0 | 0
CCOc1ccc(-c2nnc(-c3cccs3)o2)cc1OCC | 0 | ? | ? | 3.5µM | ? | 0

Screens (PubChem BioAssay)
